# Assay outcomes deposited in PubChem BioAssay by Sanford-Burnham Center for Chemical Genomics.
# The list is not random: actives were taken first. Their share in the collection is about 2.6%.
# A3G deaminase: inhibitors of human APOBEC3G DNA deaminase; Q9HC16; inhibition, % at 20 µM; recombinant A3G, ssDNA deamination FAM/TAMRA fluorescence; 330,000 tested, 0.28% active;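 active = inhibition of at least 40% at 20 µM, with no more than 30% in the related APOBEC3A deaminase screen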;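 also: plate controls were DMSO wells with A3G for no effect and wells lacking A3G enzyme for full effect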
# eIF4H inh: inhibitors of RNA binding by human eIF4H; Q15056; AID 2012; eIF4H fluorescence polarization binding assay; 290,000 tested, 0.94% active; inhibition, % at 35 µM;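 also: calls also rest on retests at 20 µM and on dose response follow-up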
# PABP FP inh: PABP-poly(A) binding inhibition; 290,000 tested, 1% active; P11940; AID 2014; PABP-poly(A) RNA binding, fluorescence polarization; calls only at 35 µM;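 also: calls also rest on retests at 20 µM and on dose response follow-up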
# A3A deaminase: blocks human APOBEC3A ssDNA deamination | 330,000 tested, 0.41% active | recombinant A3A, FAM/TAMRA ssDNA deamination fluorescence | inhibition, % at 20 µM;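 active = at least 40% inhibition at 20 µM here, with at most 30% in a related deaminase screen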;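 also: plate controls were A3A with DMSO for no effect and wells lacking A3A enzyme for full effect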
# Target sequence (P31941 whole entry, looked up): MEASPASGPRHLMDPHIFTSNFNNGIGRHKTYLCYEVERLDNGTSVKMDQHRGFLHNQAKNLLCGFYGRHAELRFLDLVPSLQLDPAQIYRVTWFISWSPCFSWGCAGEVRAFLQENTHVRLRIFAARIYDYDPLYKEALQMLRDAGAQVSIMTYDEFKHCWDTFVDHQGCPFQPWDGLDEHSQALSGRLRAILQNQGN
# PHOSPHO1 inh: PHOSPHO1 (human) inhibition | inhibition, % at 13.3 µM | recombinant PHOSPHO1, absorbance phosphatase assay | 290,000 tested, 1.1% active | AID 1565; in the data active = inhibition above about 60%
# Target sequence (Q8TCT1 whole entry, looked up): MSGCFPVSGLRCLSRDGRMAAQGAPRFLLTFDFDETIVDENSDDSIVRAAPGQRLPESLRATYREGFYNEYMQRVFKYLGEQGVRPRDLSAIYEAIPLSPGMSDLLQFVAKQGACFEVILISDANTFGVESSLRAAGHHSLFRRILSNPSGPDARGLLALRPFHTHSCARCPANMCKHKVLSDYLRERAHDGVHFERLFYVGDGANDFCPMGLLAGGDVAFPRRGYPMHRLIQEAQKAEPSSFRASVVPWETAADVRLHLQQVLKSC
# MLLE-PAM2 inh: inhibitors of microRNA-mediated deadenylation, human PABP1 MLLE binding | inhibition, % at 20 µM | AID 588489 | GST-MLLE / FITC-PAM2 fluorescence polarization | P11940 | 360,000 tested, 0.36% active; in the data active = inhibition above about 35%, passing the limit was not always enough;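 also: plate controls were DMSO wells with GST-MLLE for no effect and wells lacking GST-MLLE protein for full effect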
# * marks the source's active call; other numbers are inactive results; i = inactive; ? = inconclusive; . = no result given; + = active, no number. Unless noted, no rule for the calls is given here.
SMILES,A3G deaminase,eIF4H inh,PABP FP inh,A3A deaminase,PHOSPHO1 inh,MLLE-PAM2 inh
CN(Cc1ccccc1)C(=O)c1[nH]cnc1C(=O)Nc1cccc(Cl)c1,-10,.,.,-6,.,3
Cc1ccc2c(c1)c1c3n2CCN=C3CCC1,-3,59*,+,0,-6,-14
O=c1c2ccccc2nc(-c2ccc([N+](=O)[O-])cc2)n1O,6,3,i,-2,61*,2
Cc1occc1-c1nnc(SCC(=O)NC2CCCCC2C)o1 (stereo unspecified),-2,.,.,3,.,8
CCC(=O)/C=C1/Sc2ccc(OC)cc2N1CCO,-5,-6,i,-2,28,45*
Cc1nc(SCC(=O)Nc2ccccc2)c2oc3ccccc3c2n1,0,8,i,2,23,-1
Cc1ccc(C(=O)c2coc3c2C(=O)C(=O)c2ccccc2-3)cc1,3,-6,i,-10,85*,13
OC[C@H](O)[C@H](O)[C@@H](O)[C@@H](O)[C@@H]1SC(c2ccccc2)=NN1c1ccccc1,39,-10,i,0,-35,10
CC1(C)CC(=O)C=C(NC2CCCC(O)C2)C1 (stereo unspecified),-2,.,.,2,.,-7
O=c1c2c3n(c(=S)nc2[nH]n1-c1ccccc1)CCCCC3,4,7,i,5,82*,-32
Cc1ccccc1NC(=S)C1=C(O)c2sccc2N(C)S1(=O)=O,-3,3,i,-1,92*,19
N#C/C(=C\c1c(N2CCN(Cc3ccccc3)CC2)nc2ccccn2c1=O)S(=O)(=O)c1ccccc1,0,?,+,-1,34,-12
COc1cccc(-c2csc(N3CCN(C(=O)Nc4ccc(Cl)cc4)CC3)n2)c1,-9,0,i,-3,64*,14
c1ccc(Cc2nn3c(-c4ccncc4)nnc3s2)cc1,20,4,i,0,34,38*
O=C(CSc1nc2ccccc2[nH]1)NCCN1CCCCC1,-3,4,i,-1,65*,-12
CCOCCCNCc1ccc(OCC(=O)N2CCOCC2)c(OC)c1,-7,-7,i,-2,60*,9
Cc1cc(C(=O)O)c(CSCc2cc(C(=O)O)oc2C)o1,-6,0,i,-1,76*,28
CCOC(=O)c1c(-c2ccncc2)csc1N,1,-1,i,0,-21,16
CC1(C)CC(=O)C=C(Nc2ccccc2N)C1,-7,-9,i,-6,30,4
Nc1c(C(=O)c2ccc(Cl)cc2)oc2ccccc12,3,+,+,0,6,13
CCC1(C)Cc2c(sc3c2c2ncnn2c2nnc(SCC(=O)NCc4ccco4)n32)CO1 (stereo unspecified),6,10,i,13,65*,-86
CC(C)(C)S(=O)(=O)/C(C#N)=C/c1cccn1S(=O)(=O)c1ccccc1,.,.,.,.,.,12
COc1ccc(-c2nnc(SCc3csc(N)n3)n2C)cc1,-1,-6,i,3,73*,11
O=C1C=C(C2OC(CO)C(O)C2O)C(=O)N1 (stereo unspecified),.,.,.,.,.,43*
CNC(=O)c1c(NC(=O)CS(=O)(=O)c2ccc(Cl)cc2)sc(C)c1C,-4,.,.,1,.,14
SMILES,A3G deaminase,eIF4H inh,PABP FP inh,A3A deaminase,PHOSPHO1 inh,MLLE-PAM2 inh
COc1ccc(NC(=S)NCc2ccc(S(N)(=O)=O)cc2)c(OC)c1,6,+,i,1,4,-4
COCCN1C(=O)N[C@H](c2cccc(C(F)(F)F)c2)C(C(=O)OC)=C1C,-7,6,i,5,-9,.
CCCC(=Nc1ccccc1)C1=C(O)C(C(=O)OC)C(C)(C)CC1=O (stereo unspecified),-8,-8,i,-2,29,-3
Cc1cc(C(=O)C(C)Cl)c(C)n1Cc1ccco1 (stereo unspecified),-5,101*,+,8,21,4
CCc1ccc2c(c1)c1nc(C)sc1n2CC,-5,0,i,-4,92*,6
C=CCNC(=S)NNC(=O)c1ccc(OC(C)C)cc1,-5,5,i,-2,72*,-33
CCC(N1CCOC1=O)S(=O)(=O)c1ccc(C)cc1 (stereo unspecified),-6,-8,i,1,93*,17
O=C(CCC1CCCCC1)Nc1ccc(C(=O)c2ccncc2)cc1,-12,2,i,-2,48,4
O=C1CC(Sc2ncccn2)C(=O)N1c1ccccc1C(F)(F)F (stereo unspecified),-2,0,i,2,44,25
O=C(CSc1ncn(-c2ccccc2)n1)c1cccs1,-1,-6,i,0,-38,38*
Cc1ccc(NC(=O)c2ccc3c(c2)C(=O)N(Cc2cccnc2)C3=O)c(C)c1,-5,4,i,-6,61*,2
O=C(CN1C(=O)NC2(CCSC2)C1=O)N1CCN(c2ccc(F)cc2)CC1 (stereo unspecified),-5,-2,i,0,99*,-18
Cn1c(=O)[nH]c(=O)c2c1nc(SCC(O)CCl)n2Cc1ccccc1 (stereo unspecified),2,-4,i,0,9,31
O=C(C[C@H]1C[C@@H]2c3cc(NC(=O)Nc4ccccc4)ccc3O[C@@H]2[C@@H](CO)O1)NCC1CC1,.,.,.,.,.,-4
COC(=O)c1cc(NC(=S)Nc2cc(Cl)cc(Cl)c2)cc(C(=O)OC)c1,-2,-1,i,-1,-12,36*
C=CCNC(=O)c1cc(-c2cccnc2)nc2ccccc12,-5,4,i,0,13,-10
Cc1cc(C)c2cc(C(c3nnnn3C3CCCC3)N3CCOCC3)c(=O)[nH]c2c1 (stereo unspecified),3,43,i,5,103*,7
O=C(CCCCCn1c(=O)[nH]c2ccsc2c1=O)NCc1ccc2c(c1)OCO2,-2,10,i,-3,-100,3
CCCCOc1ccc(C(=O)Oc2cccnc2)cc1,-8,-2,i,-1,23,8
Cc1ccccc1Cn1cccc1/C=C1/C(=N)N2C=CSC2=NC1=O,-8,66*,+,-4,23,-45
O=C(CN1CCN(S(=O)(=O)c2ccc(Cl)cc2)CC1)NC1CC1,-1,14,i,-5,30,-12
COC(=O)c1ccc(CC(=O)c2ccc(O)cc2O)o1,0,6,i,-10,64*,-21
O=[N+]([O-])c1ccc(NN=C(Oc2ccccc2)c2ccc([N+](=O)[O-])cc2)cc1,.,.,.,.,.,-103
Fc1ccccc1-c1cc2ccccc2cn1,-10,.,.,-2,.,-16
COc1ccc(C2CC(c3ccc(Cl)cc3Cl)Nc3nc(N)nn32)cc1 (stereo unspecified),-3,6,i,1,70*,2
N#CC1(NC(=O)COc2cc(F)ccc2[N+](=O)[O-])CCCCC1,-5,.,.,-1,.,-15
COc1ccc(C)cc1NC(=O)C(Sc1nnnn1C)c1ccccc1 (stereo unspecified),-5,5,i,4,6,-2
